The values below come from PubChem BioAssay.

SMILES strings stand for the structures. Active and inactive are the calls of the source.

Assay [1] in a line: small molecules captured by biotinylated probe aFSTL3 – biochemical, small-molecule microarray, fluorescence 635/667, stem cell growth factor project, primary screen (AID 1064).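 Further: measures binding of the biotinylated anti-FSTL3 antibody to printed compounds.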 The following applies: higher = more signal.
Assay [2] in a line: binders from COS7 lysate, DM2A8 probe, primary screen, torsin A project, cell lysate, small-molecule microarray, fluorescence 635/667 (AID 1065). The note with it: higher = more signal, COS7 lysate expressing mutant human TOR1A.
A short description of assay [3]: small molecules captured by biotinylated probe aFGF2 – biochemical, small-molecule microarray, fluorescence 635/667, stem cell growth factor project, primary screen (AID 1067).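 Further: measures binding of biotinylated aFGF2 protein to printed compounds on slides; z-score merges feature fluorescence and signal-to-noise across triplicate slides.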 The note with it: higher = more signal.
Assay [4] is described as follows: small molecules captured by biotinylated probe aFGF10 – biochemical, small-molecule microarray, fluorescence 635/667, stem cell growth factor project, primary screen (AID 1071).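 Further: score merges 667 nm spot intensity and signal to noise from triplicate slides.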 The note with it: higher = more signal.
For assay [5], the target named is Neurogenic locus notch homolog protein 2 (Homo sapiens) (UniProt Q04721). The assay can be described thus: small molecules binding Notch2 protein – biochemical, small-molecule microarray, 635 nm fluorescence, stem cell growth factors, primary screen (AID 1073). The note with it: higher = more signal.
Assay [6] concerns the target Pro-neuregulin-1, membrane-bound isoform (Homo sapiens) (UniProt Q02297). The assay can be described thus: small molecules binding neuregulin-1 protein – biochemical, small-molecule microarray, fluorescence 635/667, psychiatric disease protein project, primary screen (AID 1075).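 Further: score combines 667 nm spot fluorescence with signal to noise.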 The note with it: NRG1 binding, 635 nm fluorescence, higher = more signal.
The subject of assay [7] is Neuregulin-1 EGF-like domain. The experiment in a line: small molecules binding NRG1 EGF domain – biochemical, small-molecule microarray, 635 nm fluorescence, primary screen (AID 1081).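 Further: binding of the protein to compounds printed on small-molecule microarray slides.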 The following applies: higher = more signal.
The nature of assay [8]: FRG1 expression reporter modulators in myotubes – cell-based, C2C12 myotubes, firefly/Renilla luciferase, luminescence, FRG1 inhibition for FSHD, primary screen (AID 1084). The note with it: FRG1 promoter luciferase, higher = more signal, called active from +8 up or from −8 down.
The nature of assay [9]: small molecules captured by biotinylated probe aFST – biochemical, small-molecule microarray, fluorescence 635/667, stem cell growth factor project, primary screen (AID 1086).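 Further: score merges 667 nm fluorescence with signal-to-noise of each printed compound spot.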 The following applies: higher = more signal.
Assay [10] is described as follows: binders of probe aHhip on microarray, primary screen, stem cell growth factor project, biochemical, small-molecule microarray, fluorescence 635/667 (AID 1087).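 Further: score merges spot fluorescence at 667nm with spot signal to noise ratio.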 The note with it: higher = more signal.
Assay [11] relates to PRMT1 (protein arginine N-methyltransferase 1). The assay can be described thus: small molecules binding arginine methyltransferase PRMT1 – biochemical, small-molecule microarray, 635 nm fluorescence, primary screen (AID 1088).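 Further: binding of Prmt1 protein to compounds spotted on small-molecule microarray slides.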 The following applies: higher = more signal.
The nature of assay [12]: growth effects on S. cerevisiae YJM789 – YJM789 clinical isolate, OD600, 24 h, basal, primary screen (AID 1089).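 Further: growth of clinical yeast isolate S. cerevisiae YJM 789 seeded 1000 cells per well; test concentration not given here.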 The following applies: higher = more signal, called active from +8 up or from −8 down.
A short description of assay [13]: S. pombe growth modifiers, basal conditions – strain 972, OD600, 24 h, no modulator, primary screen (AID 1090).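 Further: basal condition with compound alone and no growth modifier present; test concentration not given here.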 The following applies: S. pombe 972 growth, higher = more signal, called active from +8 up or from −8 down.
Assay [14] is described as follows: budding yeast growth modifiers under rapamycin – strain BY4716, OD600, 96 h, primary screen (AID 1091). Further: test concentration not given here. The note with it: S. cerevisiae BY4716 + rapamycin, higher = more signal, called active from +8 up or from −8 down.
Assay [15] deals with Torsin-1A-interacting protein 2 (Homo sapiens) (UniProt Q8NFQ8). The assay can be described thus: small molecules binding lysate-expressed LULL1 – cell lysate, human LULL1 lysate, 635/667 nm fluorescence, primary screen (AID 1092).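 Further: probe is lysate of COS7 cells overexpressing human LULL1; score merges per-feature 667 nm fluorescence with signal-to-noise.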 The following applies: small-molecule microarray, hLULL1 lysate binding, 635 nm fluorescence; higher = more signal.
A short description of assay [16]: optical density change of DRC41 E. coli – strain DRC41, OD650, 24 h, E. coli filamentation project, primary screen (AID 1093).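 Further: MC1000 strain lacking acrAB efflux and sulA so SOS filamentation is blocked; test concentration not given here.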 The following applies: E. coli DRC41 growth, higher = more signal, called active from +8 up or from −8 down.
The nature of assay [17]: probe aLefty2 binding to arrayed compounds – biochemical, biotinylated probe, 635/667 nm fluorescence, primary screen (AID 1094).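 Further: score merges spot fluorescence near 667 nm with spot signal-to-noise ratio.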 The note with it: small-molecule microarray, higher = more signal.
The test system of assay [18] is Noggin (protein binding on small-molecule microarray). The assay can be described thus: small molecules binding Noggin protein – biochemical, 635/667 nm fluorescence, primary screen (AID 1095).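 Further: score merges 667 nm feature fluorescence with signal to noise over triplicate slides.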 The following applies: 635 nm fluorescence, higher = more signal.
The target of assay [19] is Neurogenic locus notch homolog protein 3 (Homo sapiens) (UniProt Q9UM47). The assay can be described thus: small molecules binding NOTCH3 protein – biochemical, 635/667 nm fluorescence, primary screen (AID 1096). The note with it: small-molecule microarray, 635 nm fluorescence, higher = more signal.
A short description of assay [20]: probe aEGFR binding to arrayed compounds – biochemical, biotinylated probe, 635/667 nm fluorescence, primary screen (AID 1097).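 Further: probe is a biotinylated anti-EGFR antibody binding compounds printed on slides; score combines fluorescence near 667 nm and signal to noise of each spot.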 The following applies: small-molecule microarray, higher = more signal.

Pro-neuregulin-1, membrane-bound isoform (Homo sapiens), sequence (Q02297 whole entry, looked up, the tested form may be a part, canonical isoform): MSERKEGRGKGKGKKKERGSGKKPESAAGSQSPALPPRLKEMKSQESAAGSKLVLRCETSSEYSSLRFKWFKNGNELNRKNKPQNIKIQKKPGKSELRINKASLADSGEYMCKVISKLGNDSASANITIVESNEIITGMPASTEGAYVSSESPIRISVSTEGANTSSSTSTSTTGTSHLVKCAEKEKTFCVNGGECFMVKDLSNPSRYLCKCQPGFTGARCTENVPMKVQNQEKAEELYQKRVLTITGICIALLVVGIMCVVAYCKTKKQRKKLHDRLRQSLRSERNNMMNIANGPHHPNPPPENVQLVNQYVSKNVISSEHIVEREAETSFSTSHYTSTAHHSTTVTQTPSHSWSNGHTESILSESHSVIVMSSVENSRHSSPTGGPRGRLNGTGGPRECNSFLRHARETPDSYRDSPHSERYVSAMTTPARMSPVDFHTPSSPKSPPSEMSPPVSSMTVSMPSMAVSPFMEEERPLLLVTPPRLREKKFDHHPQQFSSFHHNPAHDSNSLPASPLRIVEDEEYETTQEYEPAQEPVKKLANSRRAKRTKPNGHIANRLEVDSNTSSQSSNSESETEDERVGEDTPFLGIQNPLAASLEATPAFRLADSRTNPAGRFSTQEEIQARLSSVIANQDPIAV
Neurogenic locus notch homolog protein 3 (Homo sapiens), sequence (Q9UM47 whole entry, looked up): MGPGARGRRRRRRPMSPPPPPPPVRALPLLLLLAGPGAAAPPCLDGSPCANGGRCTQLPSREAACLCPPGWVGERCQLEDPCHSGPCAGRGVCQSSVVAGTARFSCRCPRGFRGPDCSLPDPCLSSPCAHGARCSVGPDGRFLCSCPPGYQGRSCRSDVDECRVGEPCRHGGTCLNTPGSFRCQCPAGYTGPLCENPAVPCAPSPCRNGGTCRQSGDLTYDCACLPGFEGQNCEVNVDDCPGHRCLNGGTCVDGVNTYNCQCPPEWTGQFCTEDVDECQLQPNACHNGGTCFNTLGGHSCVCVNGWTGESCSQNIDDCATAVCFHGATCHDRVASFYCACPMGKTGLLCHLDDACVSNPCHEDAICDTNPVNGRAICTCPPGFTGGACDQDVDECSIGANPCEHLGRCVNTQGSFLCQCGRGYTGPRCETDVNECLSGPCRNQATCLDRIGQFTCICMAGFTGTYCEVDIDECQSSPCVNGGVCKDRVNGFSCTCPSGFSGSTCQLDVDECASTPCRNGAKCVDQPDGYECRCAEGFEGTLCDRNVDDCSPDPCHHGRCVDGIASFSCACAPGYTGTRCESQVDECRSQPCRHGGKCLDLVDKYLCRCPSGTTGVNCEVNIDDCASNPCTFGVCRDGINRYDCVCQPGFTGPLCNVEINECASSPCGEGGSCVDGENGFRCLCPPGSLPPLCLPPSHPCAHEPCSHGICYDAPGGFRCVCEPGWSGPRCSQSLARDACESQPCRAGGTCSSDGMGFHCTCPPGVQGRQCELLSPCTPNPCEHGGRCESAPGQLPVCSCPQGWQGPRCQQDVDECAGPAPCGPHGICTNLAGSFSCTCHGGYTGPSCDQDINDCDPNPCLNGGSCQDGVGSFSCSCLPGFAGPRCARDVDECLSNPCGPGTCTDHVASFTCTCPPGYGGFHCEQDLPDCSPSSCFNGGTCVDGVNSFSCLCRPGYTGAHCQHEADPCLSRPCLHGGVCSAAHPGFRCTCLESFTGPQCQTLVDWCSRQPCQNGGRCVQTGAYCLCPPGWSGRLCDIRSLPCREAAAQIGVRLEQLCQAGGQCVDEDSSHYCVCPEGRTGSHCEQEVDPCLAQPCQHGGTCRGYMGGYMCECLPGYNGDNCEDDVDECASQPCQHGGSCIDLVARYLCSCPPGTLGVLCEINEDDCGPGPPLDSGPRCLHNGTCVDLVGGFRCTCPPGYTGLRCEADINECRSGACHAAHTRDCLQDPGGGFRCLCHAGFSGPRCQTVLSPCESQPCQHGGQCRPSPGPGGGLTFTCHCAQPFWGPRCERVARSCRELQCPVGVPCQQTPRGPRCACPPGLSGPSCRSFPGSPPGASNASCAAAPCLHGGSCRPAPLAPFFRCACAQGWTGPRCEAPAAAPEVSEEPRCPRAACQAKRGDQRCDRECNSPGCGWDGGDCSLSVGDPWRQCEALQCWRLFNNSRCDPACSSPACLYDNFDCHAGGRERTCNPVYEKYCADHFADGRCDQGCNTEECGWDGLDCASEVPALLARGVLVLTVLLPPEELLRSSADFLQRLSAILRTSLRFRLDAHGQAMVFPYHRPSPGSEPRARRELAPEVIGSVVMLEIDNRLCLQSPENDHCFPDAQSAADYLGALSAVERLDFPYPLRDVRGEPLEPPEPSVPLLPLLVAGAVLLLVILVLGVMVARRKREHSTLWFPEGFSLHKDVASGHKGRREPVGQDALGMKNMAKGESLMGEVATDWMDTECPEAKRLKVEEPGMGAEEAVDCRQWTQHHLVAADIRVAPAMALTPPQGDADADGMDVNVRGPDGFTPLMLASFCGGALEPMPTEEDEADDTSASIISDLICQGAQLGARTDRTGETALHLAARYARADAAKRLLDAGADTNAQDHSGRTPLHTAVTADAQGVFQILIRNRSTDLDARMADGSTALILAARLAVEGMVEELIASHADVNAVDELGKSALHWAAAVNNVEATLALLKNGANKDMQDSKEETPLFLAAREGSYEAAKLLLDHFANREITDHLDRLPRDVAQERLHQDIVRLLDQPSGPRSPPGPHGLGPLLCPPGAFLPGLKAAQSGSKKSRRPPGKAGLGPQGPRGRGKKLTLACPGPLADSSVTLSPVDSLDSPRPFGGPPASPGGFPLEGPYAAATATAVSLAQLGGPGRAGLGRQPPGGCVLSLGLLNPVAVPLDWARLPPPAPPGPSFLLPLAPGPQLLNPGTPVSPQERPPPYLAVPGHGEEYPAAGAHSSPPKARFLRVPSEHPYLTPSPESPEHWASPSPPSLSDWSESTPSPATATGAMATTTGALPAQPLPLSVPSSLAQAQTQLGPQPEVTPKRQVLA
Torsin-1A-interacting protein 2 (Homo sapiens), sequence (Q8NFQ8 whole entry, looked up): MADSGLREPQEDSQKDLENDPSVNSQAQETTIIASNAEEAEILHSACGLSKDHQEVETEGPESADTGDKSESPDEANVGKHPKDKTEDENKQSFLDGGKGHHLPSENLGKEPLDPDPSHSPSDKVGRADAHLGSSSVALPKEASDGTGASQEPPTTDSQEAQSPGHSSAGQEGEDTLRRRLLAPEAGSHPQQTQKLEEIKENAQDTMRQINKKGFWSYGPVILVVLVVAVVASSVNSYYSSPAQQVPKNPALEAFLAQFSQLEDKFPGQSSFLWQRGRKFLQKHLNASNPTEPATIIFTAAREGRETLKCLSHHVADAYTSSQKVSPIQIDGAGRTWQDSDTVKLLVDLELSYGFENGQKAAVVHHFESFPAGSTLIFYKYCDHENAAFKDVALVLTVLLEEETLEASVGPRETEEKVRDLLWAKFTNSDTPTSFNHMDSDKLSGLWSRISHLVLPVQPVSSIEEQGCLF

As to `CC(C)(C)OC(=O)CC[C@@]1(C(N)=O)N=C(c2ccc(OCCCO)cc2)O[C@@H]1c1ccccc1N=[N+]=[N-]`, the composite z-score in [1] turned out to be 0.0551; in [2] it was 1.86; in assay [3], 0.0354; in assay [4], 1.23; in [5], 1.46; in assay [6], 0.798. In addition, the composite z-score in assay [7] was 1.36; in assay [9], 0.18; in assay [10] it was -0.0645; in assay [11] it was 1.16; in [15], 3.41; in assay [17] it was 0.0539. The composite z-score is 0.465 in assay [18], 0.976 in [19] and -0.019 in [20]. Further, the z-score was 3.06 (inactive) in assay [8]; 0.745 (inactive) in assay [12]; -0.86 (inactive) in [13]; -0.579 (inactive) in [14]; 0.77 (inactive) in assay [16].
On to `CC1CC/C=C\[C@H]2OC34C=CCN(CCN5CCOCC5)C(=O)[C@H]3N(CCCCCO)C(=O)[C@@H]4C2C(=O)O1` (stereo not given in full), for which the composite z-score is -0.0823 in [1]; -0.368 in assay [2]; -0.21 in assay [3]; -1.05 in [4]; -0.777 in assay [5]; -0.85 in assay [6]. Besides, the composite z-score is -0.358 in assay [7]; -0.633 in assay [9]; -0.216 in assay [10]; -0.632 in assay [11]; -1.13 in [15]; -0.339 in [17]. The composite z-score in assay [18] was -1.02; in assay [19], -1.17; in assay [20], -0.158. The z-score in [8] was 0.209 (inactive); in assay [12], -0.631 (inactive); in assay [13] it was -0.726 (inactive); in [14] it was -0.206 (inactive); in assay [16], -0.497 (inactive).
On to `O=C1C2C=CC(C(O)CCc3ccccc3)N(Nc3ccccc3)C2C(=O)N1c1ccccc1` (stereo not given), for which the composite z-score amounted to 0.572 in [1]; 1.83 in assay [2]; 0.288 in assay [3]; 0.83 in [4]; 1.61 in assay [5]; 2.09 in assay [6]. Moreover, the composite z-score in assay [7] is 1.22; in [9], 1.15; in assay [10], -0.0645; in assay [11], 1.49; in [15], 3.4; in assay [17], 0.231. Also, the composite z-score in assay [18] came out at 0.0749; in [19], 1.02; in assay [20] it was 0.0864. Further, the z-score is 0.0878 (inactive) in assay [8]; 0.655 (inactive) in assay [12]; 0.226 (inactive) in [13]; 1.43 (inactive) in assay [14]; -1.88 (inactive) in assay [16].
For the compound `Cc1ccc(S[C@]2(C(=O)NCc3ccccc3)CC(=O)N(Cc3cc(C(F)(F)F)cc(C(F)(F)F)c3)[C@@H]2c2ccc(CO)cc2)cc1`, the composite z-score in assay [1] is -0.989; in assay [2], -0.779; in assay [3] it was -0.172; in [4], -0.596; in assay [5], -0.885; in assay [6] it was 0.57. For the same compound, the composite z-score in assay [7] was 0.246; in [9], -0.0847; in assay [10], -0.362; in assay [11] it was 1.34; in [15], 1.94; in assay [17] it was -0.225. Also, the figures for the composite z-score in [18], in [19] and in [20] were 0.0043, -0.132 and -0.325, respectively. For the same compound, the z-score in [8] was -0.588 (inactive); in [12], 1.04 (inactive); in [13], -0.27 (inactive); in [14], 0.521 (inactive); in assay [16], -0.764 (inactive).
Turning to `Cc1ccc(S[C@]2(C(=O)NCC(F)(F)F)CC(=O)N(C3Cc4ccccc4C3)[C@@H]2c2ccc(CO)cc2I)cc1`, the composite z-score was 1.27 in assay [1]; 0.0708 in assay [2]; -0.11 in [3]; -0.433 in assay [4]; -0.929 in [5]; 0.569 in assay [6]. For the same compound, the composite z-score was 0.455 in assay [7]; -0.265 in assay [9]; 0.0024 in [10]; -0.535 in assay [11]; 1.18 in assay [15]; 0.157 in assay [17]. Moreover, the composite z-score is -0.883 in [18], -1.08 in assay [19] and -0.255 in assay [20]. Further, the z-score was -0.92 (inactive) in assay [8]; 0.0775 (inactive) in [12]; -0.967 (inactive) in [13]; 1.81 (inactive) in assay [14]; -0.701 (inactive) in assay [16].
